This is an account of results in PubChem BioAssay AID652010 (The Scripps Research Institute Molecular Screening Center, 2013).

Screen size: about 370,000 compounds; about 4,100 (1.1%) were called active. Shown is part of a subset that was picked to be rich in actives. Unmarked numbers belong to inactive results.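 How the source made its calls: active means inhibition above the mean over all tested compounds plus 3 SD (cut at about 3.6% in these data); inactive means the rest.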

This assay can be described thus: relief of DAX-1 repression of SF-1 activity – cell-based, luminescence, SF-1 (NR5A1), full-length DAX-1, primary screen (AID 652010).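 Further: 0% = DAX-1 cells with DMSO and 100% = cells lacking DAX-1 with DMSO; higher inhibition means more luminescence from relief of DAX-1 repression.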 The conditions noted are these: HEK293T StAR-luciferase reporter, SF-1/DAX-1 repression relief; at 6.8 µM; hits give high values.
As to `COc1cccc(CNC(=O)[C@H]2CCCN2C(=O)[C@H]2CCCN2C(=O)C2CCCCC2)c1`, the inhibition was -1.49%. Then `CC(C)(C)n1nc(C2CC2)c(Br)c1NC(=O)c1ccccc1F`, with -1.59%. With `O=C(Nc1ccccc1)c1ccccc1Br`, the inhibition is 4.1% (active). On to `Cc1ccc(N/C=C/C(=O)c2ccccc2)cc1C`, for which the inhibition is 5.15% (active). `CN1C(=O)c2cc(NS(C)(=O)=O)ccc2OC[C@@H]2O[C@@H](CC(=O)NCc3ccc(-c4ccccc4)cc3)CC[C@H]21`: the inhibition was -0.35%.

With `CC(CCN1CCC(C(O)(c2ccccc2)c2ccccc2)CC1)Oc1ccc([N+](=O)[O-])cc1Cl` (stereo not drawn), the inhibition was -0.6%. Then `FC(F)(F)c1cccc(Cn2ccc3ccc(-c4ccc5ccn(Cc6ccccc6)c5c4)cc32)c1`, with -1.01%; and `O=C(Nc1ccccc1)Nc1nc2ccccc2s1`, with 9.89% (active). Then `O=S1(=O)c2ccc(Br)cc2OC[C@@H](Cc2ccccc2)N1Cc1cn(Cc2ccco2)nn1`, with -0.91%. For `Cc1cc(-c2ccccc2)n2nc(C)c(-c3ccccc3)c2n1`, the inhibition was 0.27%. Then `CCOC(=O)c1cc2c(nc1NC(=S)Nc1ccccc1)CC(C)(CC)OC2` (stereo not drawn), with -0.51%; and `CCC1CCc2c(sc(NC(C)=O)c2C#N)C1` (stereo not drawn), with -0.35%; and `O=C(OC12CCCN(C1)/C(=C/c1ccccc1)C2)c1ccco1` (stereo not drawn), with 0.04%. Then `COc1cc(OC)c(C(=O)NNC(=O)c2ccccc2-n2cccc2)cc1OC`, with 0.07%. Take `Cc1ccc2nc(-c3ccc(NC(=O)CN(C)S(=O)(=O)c4ccccc4)cc3)sc2c1`: the inhibition was 3.65% (active). Then `COC[C@@H]1CCCN1c1ccc2c(c1)O[C@H](C)CCN(C1CC1)S2(=O)=O`, with -1.04%; and `O=C(NCCC1=CCCCC1)C1CCN(S(=O)(=O)c2ccc(Cl)s2)CC1`, with 0.02%; and `Cc1c(C=O)c2ccccc2n1CCOc1ccccc1`, with -1.1%. Then `CCCOc1ccc(Oc2c(Cl)cnn(Cc3cccc4ccccc34)c2=O)cc1`, with 0.1%; and `O=C1N(c2ccccc2)C(=Nc2ccccc2)SC12CC2`, with -0.44%; and `Cc1c(NC(=O)Nc2cccc([N+](=O)[O-])c2)c(=O)n(-c2ccccc2)n1C`, with -3.53%. In the case of `O=C(CSCc1ccccc1)N1CCc2ccccc21`, the inhibition was 3.64% (active). In the case of `Cn1nc(-c2ccccc2)c(CSc2cccc(Cl)c2)c1Cl`, the inhibition is -0.99%.

For `Cn1nc(C(C)(C)C)c(NC(=O)c2sccc2Cl)c1C(C)(C)C`, the inhibition was -0.4%.

For `C=CCn1c(SCC(N)=O)nnc1-c1ccccc1OC`, the inhibition was -0.12%.

Consider `O=C(Nc1ccccc1)Nc1nnc(COc2ccccc2F)s1`, for which the inhibition was 0.16%.

For the compound `O=C(Nc1ccc(F)cc1)c1cc2c(s1)CCCC2`, the inhibition was 2.02%. In the case of `Fc1ccccc1/C=N/Nc1cc(N2CCCCC2)ncn1`, the inhibition was 3.71% (active).
